Experimental findings from PubChem BioAssay (NCATS) are described below.

Results filed as inconclusive are left out. Where a call stands in place of a potency, no number is given. The source made the active and inactive calls. Calls follow the shape of the full dose curve.
Potency is read from the fitted curve at half-maximal effect.

One assay is described as follows: Cytotoxicity counterscreen for inhibitors of SARS-CoV-2 cell entry (AID 1645845). Also: nearly all actives have a fitted effect of over 50% in size. Particulars: cell viability (SARS-CoV-2 entry assay cells); series mostly up to 57.1 µM. An outline of the steps: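 HEK293-ACE2 cells (Expi293F stably expressing human ACE2) seeded overnight, then compound for 1 h plus 48 h at 37C. Viability as ATP content by luminescence; normalized to wells with cells and media-only wells.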
For orientation: A counterscreen serves to expose hits that act by an unwanted route or on another target.
Take `Cn1c(NC[C@@H](N)Cc2ccccc2)nc(-c2ccncc2)c(-c2ccc3ccccc3c2)c1=O`: the Potency result is “inactive”.

Take `COc1cc(N2CCN(C)CC2)ccc1Nc1nccc(-c2cn(C)c3cnccc23)n1`: the Potency result was “inactive”.

In the case of `Nc1nc(Nc2ccc3c(c2)CC[C@@H](N2CCCC2)CC3)nn1-c1cc2c(nn1)-c1ccccc1CCC2`, the Potency result was “inactive”.

Consider `CC(C)C[C@H](NC(=O)[C@H](Cc1ccccc1)NC(=O)OCc1ccccc1)C(=O)C=O`, for which the Potency entry is “inactive”.

In the case of `Nc1nc(OC(c2ccc(-c3cccc(F)c3)cc2)C(F)(F)F)cc(-c2ccc(C[C@H](N)C(=O)O)cc2)n1` (stereo not given in full), the Potency result was “inactive”.

With `CC(C)(O)CNc1ncc(-c2ccnc(Nc3ccncc3)n2)c(CC2CC2)n1`, the Potency is 25.1 µM (active).

Take `CC(=O)O/N=C1\C(=O)N(Cc2cc(Cl)ccc2Cl)c2ccc(Cl)cc21`: the Potency result was “inactive”.

The next assay is described as follows: Primary qHTS to identify inhibitors of SARS-CoV-2 cell entry (AID 1645846). Also: nearly all actives have a fitted effect of over 45% in size. Particulars: SARS-CoV-2 pseudovirus cell entry assay, luminescence; activity change, negative = inhibition: at 57.1 µM (top of the series) unless noted. The method, boiled down: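 Entry measured by luciferase signal 48 h after adding SARS-CoV-2-S pseudotyped MLV particles to HEK293-ACE2 cells preincubated 1 h with compounds. Normalisation: bald particles and spike particles.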
(In qHTS, concentration-response curves come from the screen itself.)
Turning to `c1ccc2c(-c3cnn4cc(-c5ccc(OCCN6CCOCC6)cc5)cnc34)ccnc2c1`, the Potency result was “inactive”.

Take `Cn1c(NC[C@@H](N)Cc2ccccc2)nc(-c2ccncc2)c(-c2ccc3ccccc3c2)c1=O`: the Potency was 28.2 µM (active).

With `Nc1nc(Nc2ccc3c(c2)CC[C@@H](N2CCCC2)CC3)nn1-c1cc2c(nn1)-c1ccccc1CCC2`, the Potency was 12.6 µM (active).

Turning to `Cc1nc2ccc(-n3ncc(C(=O)c4cc5ccccc5[nH]4)c3N)cc2[nH]1`, the Potency is 11.2 µM (active).

Turning to `COCCN1CCN(Cc2ccc(-c3n[nH]c4c3C(=O)c3c(NC(=O)NN5CCOCC5)cccc3-4)cc2)CC1`, the activity change, negative = inhibition was -93.4%.

As to `CC(C)C[C@H](NC(=O)[C@H](Cc1ccccc1)NC(=O)OCc1ccccc1)C(=O)C=O`, the Potency is 14.1 µM (active).

On to `Nc1nc(OC(c2ccc(-c3cccc(F)c3)cc2)C(F)(F)F)cc(-c2ccc(C[C@H](N)C(=O)O)cc2)n1` (stereo not given in full), for which the Potency entry is “inactive”.

Take `CC(C)(O)CNc1ncc(-c2ccnc(Nc3ccncc3)n2)c(CC2CC2)n1`: the Potency is 10 µM (active).
